Values without a mark were called inactive. Results filed as inconclusive are left out. A call without a number means that no potency is given here. The source made the active and inactive calls. Unless noted, the call rests on the fitted dose curve; in most records, active means well fitted curve in the direction sought with a large enough effect in the repeat runs; inconclusive means weak or mixed curves; inactive means no such curve, though single readings can be large; an effect the other way counts as inactive or inconclusive.
Key:
[1] = target: Luciferin 4-monooxygenase (Photinus pyralis) (UniProt P08659); test: qHTS assay to identify small molecule inhibitors of firefly luciferase (AID 1224835); further: nearly all actives have a fitted effect of over 25% in size; further: potency means the concentration at half of the fitted maximal effect
How it was run: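 Quantitative HTS format; KM concentrations of both substrates. Purified P. pyralis FLuc activity quantified from luminescence images.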

[2] = qHTS assay to identify small molecule agonists of the constitutive androstane receptor (CAR) signaling pathway - cell viability counter screen (AID 1224836); further: nearly all actives have a fitted effect of over 45% in size; further: potency means the concentration at half of the fitted maximal effect
How it was run: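 Using CellTiter-Fluor, viability of HepG2 cells harbouring hCAR and CYP2B6-2.2kb was measured following 23 h incubation with a 15-concentration compound series plus PK11195 (0.75 uM final).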

[3] = qHTS assay to identify small molecule antagonists of the constitutive androstane receptor (CAR) signaling pathway - cell viability counter screen (AID 1224837); further: nearly all actives have a fitted effect of over 45% in size; further: potency means the concentration at half of the fitted maximal effect
How it was run: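 HepG2 cells stably carrying hCAR and CYP2B6-2.2kb reporter, stimulated with 50 nM CITCO and compounds at 15 concentrations for 23 h at 37 C. Viability measured by CellTiter-Fluor fluorescence.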

[4] = target: Nuclear receptor subfamily 1 group I member 3 (Homo sapiens) (UniProt Q14994); test: qHTS assay to identify small molecule antagonists of the constitutive androstane receptor (CAR) signaling pathway (AID 1224838); further: nearly all actives have a fitted effect of over 40% in size
How it was run: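 HepG2 cells stably carrying hCAR and a CYP2B6-2.2kb luciferase reporter, seeded 4 hrs before compound (15 concentrations). Stimulated with 50 nM CITCO for 24 hr at 37 C. ONE-Glo luminescence read after 30 min at room temperature.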

[5] = target: Nuclear receptor subfamily 1 group I member 3 (Homo sapiens) (UniProt Q14994); test: qHTS assay to identify small molecule agonists of the constitutive androstane receptor (CAR) signaling pathway (AID 1224839); further: nearly all actives have a fitted effect of over 15% in size; further: potency means the concentration at half of the fitted maximal effect
How it was run: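 Double-stable HepG2 cells (hCAR, CYP2B6-2.2kb) seeded 4 h before compound addition. Exposure 24 h with 0.75 uM PK11195 final. Luciferase detected by ONE-Glo.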

[6] = qHTS assay to identify small molecule antagonists of the estrogen related receptor signaling pathway with the pleiotropic PPARgamma coactivator (PGC) from Tox21 10K library - cell viability counter screen (AID 1224840; active means well fitted cell-killing curve with a large enough effect in the repeat runs, not every such curve was filed as active; further: nearly all actives have a fitted effect of over 40% in size; further: potency means the concentration at half of the fitted maximal effect)
How it was run: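 PGC/ERR cells (2,000/well) plated 6 h, then compound-treated for 17.5 h at 37 C. Viability measured by CellTiter-Fluor fluorescence after 30 min at 37 C, multiplexed with the pathway assay.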

[7] = target: Thyrotropin receptor (Homo sapiens) (UniProt P16473); test: qHTS assay to identify small molecule agonists of the thyroid stimulating hormone receptor (TSHR) signaling pathway (AID 1224843; calls by dose curve; further: nearly all actives have a fitted effect of over 45% in size; further: potency means the concentration at half of the fitted maximal effect)
How it was run: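 Cell line HEK293 with TSHR; density 800/well. Exposure 30 min RT. Readout HTRF cAMP (cAMP-d2/anti-cAMP-cryptate), 1 h RT before reading.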

[8] = qHTS assay to identify small molecule agonists of H2AX - cell viability counter screen (AID 1224847; calls by dose curve; further: nearly all actives have a fitted effect of over 30% in size; further: potency means the concentration at half of the fitted maximal effect)
How it was run: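 Quantitative HTS viability measurement: CHO-K1 wild-type cells in serum (10% FBS) medium, short 3 hr drug exposure at 37C with 0.76% DMSO, CellTiter-Glo luminescent detection.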

[9] = qHTS RealTime-Glo MT Cell Viability Assay in HepG2 cells - 24 hour (AID 1224867); further: nearly all actives have a fitted effect of over 50% in size; further: potency means the concentration at half of the fitted maximal effect
How it was run: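 Cell number in HepG2 cultures estimated from NanoLuc luminescence generated by metabolic reduction of a prosubstrate by living cells. The homogeneous, nonlytic format allowed repeated reads at 0, 8, 16, 24, 32 and 40 h of compound exposure.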

[10] = qHTS RealTime-Glo MT Cell Viability Assay in HEK293 cells - 32 hour (AID 1224868); further: nearly all actives have a fitted effect of over 50% in size; further: potency means the concentration at half of the fitted maximal effect
How it was run: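 Homogeneous bioluminescent viability format in HEK293 cells (600 cells/well). Following 5 h at 37 C/5% CO2, 23 nL compound was pintooled; the signal was measured repeatedly during 40 h incubation.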

[11] = A CellTox Green Cytotoxicity Assay to monitor cytotoxicity in HEK293 cells - 0 hour (AID 1224869); further: nearly all actives have a fitted effect of over 50% in size
How it was run: (§1)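 HEK293 cells, 600/well, were preincubated 5 hours and then exposed to compounds at 37 C for up to 40 hours. A cell-impermeant cyanine dye staining dead-cell DNA was read by fluorescence at 0, 8, 16, 24, 32 and 40 h time points.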

[12] = qHTS RealTime-Glo MT Cell Viability Assay in HepG2 cells - 40 hour (AID 1224870); further: nearly all actives have a fitted effect of over 50% in size; further: potency means the concentration at half of the fitted maximal effect
How it was run: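 HepG2 cells mixed with RealTime-Glo MT reagents (NanoLuc plus cell-permeant prosubstrate) were seeded at 600 cells/well, incubated 5 h at 37 C/5% CO2, then pinned with compounds in DMSO; nonlytic luminescence tracked viability during 40 h treatment.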

[13] = A CellTox Green Cytotoxicity Assay to monitor cytotoxicity in HEK293 cells - 40 hour (AID 1224871); further: nearly all actives have a fitted effect of over 45% in size; further: potency means the concentration at half of the fitted maximal effect
How it was run: as §1

[14] = qHTS assay to identify small molecule agonists of the estrogen related receptor signaling pathway with the pleiotropic PPARgamma coactivator (PGC) from Tox21 10K library (AID 1224842); further: nearly all actives have a fitted effect of over 15% in size
How it was run: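 PGC/ERR reporter cells (NTP line) were seeded 2,000 per well, rested 6 h at 37 C/5% CO2, then pin-dosed with compounds in DMSO for 18 h at 37 C; luciferase read by One-Glo luminescence after 30 min at room temperature.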

[15] = qHTS assay to identify small molecule agonists of H2AX (AID 1224845; active means well fitted activation curve with a large enough effect in the signal ratio in the repeat runs, not every such curve was filed as active; the % refers to the signal ratio; further: potency means the concentration at half of the fitted maximal effect)
How it was run: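 Wild-type CHO-K1 cells plated overnight, then exposed 3 hr at 37C to compounds at 15 concentrations (0.76% DMSO). Lysed, then HTRF anti-pH2AX(S139)-cryptate/anti-H2AX-d2 detection after 24 hr at room temperature; emissions 665 and 620 nm.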

[16] = qHTS assay to identify small molecule agonists of the hypoxia (HIF-1) signaling pathway (AID 1224846; active means well fitted activation curve with a large enough effect in the signal ratio in the repeat runs, not every such curve was filed as active; the % refers to the signal ratio)
How it was run: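 HRE-bla ME-180 beta-lactamase reporter cells in medium with 0.5% dialyzed FBS, pre-incubated 5 h then exposed to compounds 17 h at 37C, 5% CO2; reporter induction read with CCF4-AM FRET substrate.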

[17] = qHTS assay to identify small molecule agonists of the estrogen related receptor (ERR) signaling pathway from Tox21 library (AID 1224849; calls by dose curve; further: nearly all actives have a fitted effect of over 15% in size); settings: ERR reporter cell line, ONE-Glo luciferase, 18 h; at 92.4 µM (top of the series) unless noted
How it was run: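 ERR reporter cells (NTP line) pre-incubated 6 hours at 37 C, then exposed to compounds for 18 hours at 37 C. ONE-Glo luciferase luminescence was read after 30 minutes at room temperature.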

[18] = qHTS assay to identify small molecule agonists of the hypoxia (HIF-1) signaling pathway - cell viability counter screen (AID 1224844; calls by dose curve; further: nearly all actives have a fitted effect of over 50% in size; further: potency means the concentration at half of the fitted maximal effect)
How it was run: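 HRE-bla ME-180 cells, 2,000/well in 0.5% dialyzed FBS medium, treated 17 h at 37C with compounds. Viability read in the same wells as the bla reporter, by CellTiter-Glo luminescence after 30 min at room temperature.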

[19] = qHTS assay to identify small molecule antagonists of the estrogen related receptor signaling pathway with the pleiotropic PPARgamma coactivator (PGC) from Tox21 10K library (AID 1224841; call rule not given here; further: potency means the concentration at half of the fitted maximal effect)
How it was run: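 PGC/ERR cell line, 2,000 cells/well, pre-incubated 6 hours at 37 C, then exposed to compounds for 18 hours at 37 C; luciferase read with One-Glo luminescence after 30 min at room temperature.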

[20] = qHTS assay to identify small molecule antagonists of the estrogen related receptor (ERR) signaling pathway from Tox21 library (AID 1224848); further: nearly all actives have a fitted effect of over 50% in size; further: potency means the concentration at half of the fitted maximal effect
How it was run: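 Screening used an ERR reporter line supplied by NTP, exposed for 18 h at 37 C to library compounds delivered in DMSO. Signal was luciferase luminescence developed with ONE-Glo at room temperature for 30 min.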

Luciferin 4-monooxygenase (Photinus pyralis), sequence (P08659 whole entry, looked up): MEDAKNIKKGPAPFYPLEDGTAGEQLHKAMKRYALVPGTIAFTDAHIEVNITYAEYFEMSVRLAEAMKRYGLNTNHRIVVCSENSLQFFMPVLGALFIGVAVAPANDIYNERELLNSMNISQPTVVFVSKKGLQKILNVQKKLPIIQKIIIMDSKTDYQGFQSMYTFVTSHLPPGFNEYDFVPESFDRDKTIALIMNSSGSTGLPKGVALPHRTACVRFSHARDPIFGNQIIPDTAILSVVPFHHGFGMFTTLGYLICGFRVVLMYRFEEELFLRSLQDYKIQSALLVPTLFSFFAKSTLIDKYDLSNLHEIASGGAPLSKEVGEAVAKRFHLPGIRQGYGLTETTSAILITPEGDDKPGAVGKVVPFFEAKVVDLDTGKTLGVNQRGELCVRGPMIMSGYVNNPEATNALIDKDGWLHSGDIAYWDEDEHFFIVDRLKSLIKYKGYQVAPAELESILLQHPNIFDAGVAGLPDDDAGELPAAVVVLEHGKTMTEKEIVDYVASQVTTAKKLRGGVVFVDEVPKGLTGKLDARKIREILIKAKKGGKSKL
Nuclear receptor subfamily 1 group I member 3 (Homo sapiens), sequence (Q14994 whole entry, looked up): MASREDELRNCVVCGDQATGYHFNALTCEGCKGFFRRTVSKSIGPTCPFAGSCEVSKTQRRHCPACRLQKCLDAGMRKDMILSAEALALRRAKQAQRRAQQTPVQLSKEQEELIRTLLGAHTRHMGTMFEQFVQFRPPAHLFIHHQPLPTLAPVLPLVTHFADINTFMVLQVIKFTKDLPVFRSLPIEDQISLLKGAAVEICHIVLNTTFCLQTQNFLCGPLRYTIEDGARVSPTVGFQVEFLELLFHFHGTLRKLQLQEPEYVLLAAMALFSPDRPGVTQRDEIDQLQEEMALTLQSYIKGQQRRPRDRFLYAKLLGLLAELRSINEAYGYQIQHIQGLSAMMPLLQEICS
Thyrotropin receptor (Homo sapiens), sequence (P16473 whole entry, looked up): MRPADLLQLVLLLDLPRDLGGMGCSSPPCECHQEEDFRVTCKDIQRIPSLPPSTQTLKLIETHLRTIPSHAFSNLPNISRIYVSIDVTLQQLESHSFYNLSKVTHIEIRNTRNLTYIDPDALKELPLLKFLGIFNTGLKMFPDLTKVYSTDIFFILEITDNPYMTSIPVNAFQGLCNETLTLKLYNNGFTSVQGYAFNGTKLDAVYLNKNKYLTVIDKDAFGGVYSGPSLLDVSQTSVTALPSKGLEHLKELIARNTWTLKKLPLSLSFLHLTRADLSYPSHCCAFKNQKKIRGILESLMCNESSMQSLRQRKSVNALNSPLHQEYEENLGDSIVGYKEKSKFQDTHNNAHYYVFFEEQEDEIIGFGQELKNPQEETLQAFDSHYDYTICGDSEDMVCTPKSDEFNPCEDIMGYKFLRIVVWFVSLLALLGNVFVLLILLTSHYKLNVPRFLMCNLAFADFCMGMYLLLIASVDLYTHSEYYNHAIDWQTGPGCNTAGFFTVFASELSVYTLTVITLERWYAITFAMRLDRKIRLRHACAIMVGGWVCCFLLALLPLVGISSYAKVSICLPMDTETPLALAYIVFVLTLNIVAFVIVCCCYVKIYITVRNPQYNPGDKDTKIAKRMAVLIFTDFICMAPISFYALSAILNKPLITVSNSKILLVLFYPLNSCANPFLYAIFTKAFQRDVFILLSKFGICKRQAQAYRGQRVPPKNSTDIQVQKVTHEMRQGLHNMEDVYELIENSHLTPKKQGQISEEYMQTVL

| SMILES | Potency [1] | Potency [2] | Potency [3] | Potency [4] | Potency [5] | Potency [6] | Potency [7] | Potency [8] | Potency [9] | Potency [10] | Potency [11] | Potency [12] | Potency [13] | Potency [14] | Potency [15] | outcome [16] | activity change, positive = activation [17] | Potency [18] | Potency [19] | Potency [20] |
| --- | --- | --- | --- | --- | --- | --- | --- | --- | --- | --- | --- | --- | --- | --- | --- | --- | --- | --- | --- | --- |
| Nc1ccccc1C(=O)OC/C=C/c1ccccc1 | 31.8 µM (active) | inactive | inactive | inactive | 48.7 µM (active) | inactive | inactive | 101 µM (active) | inactive | 24.6 µM (active) | inactive | inactive | inactive | – | – | – | – | – | – | – |
| Cc1cc(C(F)(C(F)(F)F)C(F)(F)F)ccc1NC(=O)c1cccc(I)c1C(=O)NC(C)(C)CS(C)(=O)=O | inactive | inactive | inactive | – | inactive | inactive | inactive | inactive | inactive | – | inactive | inactive | inactive | inactive | inactive | inactive | -22.4% [at 42.5 µM] | – | – | – |
| Fc1cccc(Cl)c1CCl | inactive | inactive | inactive | inactive | – | inactive | inactive | inactive | inactive | inactive | inactive | inactive | inactive | – | inactive | inactive | – | inactive | – | – |
| COP(=O)(CCC(=O)NCO)OC | inactive | inactive | inactive | – | inactive | inactive | inactive | inactive | inactive | – | inactive | inactive | inactive | inactive | inactive | inactive | 3.27% | inactive | inactive | inactive |
| O=C1C=CC(=O)c2ccccc21 | 20 µM (active) | 54.5 µM (active) | 43.3 µM (active) | – | inactive | 61.1 µM (active) | – | 20.1 µM (active) | 21.9 µM (active) | 5.49 µM (active) | inactive | 24.5 µM (active) | 3.89 µM (active) | inactive | – | – | -74.8% | 11 µM (active) | 34.4 µM (active) | 27.3 µM (active) |
| CC(C)OC(=O)C(O)(c1ccc(Cl)cc1)c1ccc(Cl)cc1 | inactive | inactive | inactive | inactive | – | inactive | 48.6 µM (active) | 56.6 µM (active) | – | 21.9 µM (active) | inactive | – | 49 µM (active) | – | 80 µM (active) | – | – | 54.9 µM (active) | – | – |
| CC(=O)Nc1ccc2c(c1)Cc1ccccc1-2 | 28.7 µM (active) | inactive | inactive | inactive | 31.1 µM (active) | inactive | – | inactive | inactive | inactive | inactive | inactive | inactive | – | inactive | inactive | – | inactive | – | – |
| Nc1ccccc1C(=O)Oc1ccc2ccccc2c1 | 1.78 µM (active) | inactive | inactive | inactive | 54.5 µM (active) | inactive | inactive | 80 µM (active) | inactive | inactive | inactive | inactive | inactive | – | – | – | – | – | – | – |

Reference: PubChem BioAssay (Tox21)
